# Measurements: PubChem BioAssay (NCATS)
# Results filed as inconclusive are left out. Values without a mark were called inactive. Calls of active or inactive are those of the source. Calls follow the shape of the dose curve; as a rule, active = well fitted inhibition curve with a large enough effect; inconclusive = small, poorly fitted or top-dose-only effect; inactive = flat fitted curve, though single readings scatter.
# Tested on: CP256
# Experiment: qHTS profiling for inhibitors of Plasmodium falciparum proliferation (AID 504749); also: nearly all actives have a fitted effect of over 60% in size;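 as to activity, negative = inhibition: 0% = DMSO vehicle and full inhibition = artemisinin control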
# Details: P. falciparum in erythrocytes, SYBR Green DNA, 72 h; series mostly up to 28.7 µM; activity, negative = inhibition: at the top concentration
# Method in brief: (§1)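 Fluorescence of SYBR Green-bound parasite DNA, read at 485/535 nm, served as the growth measure. Infected erythrocytes were cultured with compound 72 h; artemisinin (0.29 uM) and DMSO wells defined the normalization range.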
# Potency is read from the fitted curve at half-maximal effect.
SMILES,"activity, negative = inhibition [%]",Potency
CCC(C)(C)c1ccc(CC(C)CN2C[C@@H](C)O[C@@H](C)C2)cc1 (stereo partly specified),-24.4,–
CN(C)c1ccc(C(=C2C=CC(=[N+](C)C)C=C2)c2ccc(N(C)C)cc2)cc1,–,158 nM (active)
COc1ccc(C(=O)CC(=O)c2ccc(C(C)(C)C)cc2)cc1,4.27,–
CCc1cc(C(N)=S)ccn1,2.98,–
NC(=O)N1c2ccccc2CC(=O)c2ccccc21,-3.8,–
Cc1nnc(NS(=O)(=O)c2ccc(N)cc2)s1,1.16,–
CCN(C)C(=O)Oc1cccc([C@H](C)N(C)C)c1,1.19,–
CNC1CCCN(c2c(F)cc3c(=O)c(C(=O)O)cn(C4CC4)c3c2OC)C1 (stereo unspecified),-0.391,–
COc1cc(NCc2ccc3nc(N)nc(N)c3c2C)cc(OC)c1OC,–,316 nM (active)

# Tested on: CP260
# Experiment: as above
# Details: P. falciparum in erythrocytes, SYBR Green DNA, 72 h; series mostly up to 28.7 µM; activity, negative = inhibition: at the top concentration
# Method in brief: as §1
SMILES,"activity, negative = inhibition",Potency
Cn1nnc2c(C(N)=O)ncn2c1=O,3.57%,–
CC(C)OC(=O)C(C(=O)OC(C)C)=C1SC=CS1,4.5%,–
CC1=NN(c2ccccc2)C(=O)C1,-0.632%,–
COC(=O)Nc1nc2ccc(Sc3ccccc3)cc2[nH]1,3.11% [at 12.8 µM],–
CCc1c2c(nc3ccc(OC(=O)N4CCC(N5CCCCC5)CC4)cc13)-c1cc3c(c(=O)n1C2)COC(=O)[C@]3(O)CC,6.89%,–
Cc1noc(NS(=O)(=O)c2ccc(N)cc2)c1C,-4.22%,–
CN1CCN(c2c(F)cc3c(=O)c(C(=O)O)cn4c3c2OCN4C)CC1,-9.43%,–
S=P(N1CC1)(N1CC1)N1CC1,0.322%,–
CC[C@H](NC(C)C)[C@H](O)c1ccc(O)c2[nH]c(=O)ccc12,-4.47%,–
CC[C@H](C)C(=O)O[C@H]1C[C@@H](C)C=C2C=C[C@H](C)[C@H](CC[C@@H]3C[C@@H](O)CC(=O)O3)[C@H]21,-14.2%,–
CC(C)(Sc1cc(C(C)(C)C)c(O)c(C(C)(C)C)c1)Sc1cc(C(C)(C)C)c(O)c(C(C)(C)C)c1,–,3550 nM (active)
Cc1ncc([N+](=O)[O-])n1CCO,0.324%,–
CCCc1cc(C(N)=S)ccn1,0.612%,–
CCCN[C@H]1CCc2nc(N)sc2C1,3.11%,–
COC(=O)Nc1nc2ccc(C(=O)c3ccccc3)cc2[nH]1,1.31% [at 12.8 µM],–
CC(C)(C#N)c1cc(Cn2cncn2)cc(C(C)(C)C#N)c1,-2.09%,–
COc1c(N2CCNC(C)C2)c(F)cc2c(=O)c(C(=O)O)cn(C3CC3)c12 (stereo unspecified),-24.4%,–
O=C(O)c1cc(=O)[nH]c(=O)[nH]1,3.44%,–
CNS(=O)(=O)Cc1ccc2[nH]cc(CCN(C)C)c2c1,-16.2%,–
CCOc1cc(N)c(Cl)cc1C(=O)NCC1CN(Cc2ccc(F)cc2)CCO1 (stereo unspecified),–,11200 nM (active)
CN(C)c1ccc(C(=C2C=CC(=[N+](C)C)C=C2)c2ccc(N(C)C)cc2)cc1,–,224 nM (active)
CCc1cc(C(N)=S)ccn1,4.89%,–
NC(=O)N1c2ccccc2CC(=O)c2ccccc21,4.6%,–
Cc1nnc(NS(=O)(=O)c2ccc(N)cc2)s1,-3.09%,–
CCN(C)C(=O)Oc1cccc([C@H](C)N(C)C)c1,1.66%,–
CNC1CCCN(c2c(F)cc3c(=O)c(C(=O)O)cn(C4CC4)c3c2OC)C1 (stereo unspecified),-15.7%,–
COc1cc(NCc2ccc3nc(N)nc(N)c3c2C)cc(OC)c1OC,–,158 nM (active)
